Compounds with a hit are over-represented: about 1.3% of the library has one in this group of screens.
KCNH2 WT inh – blocks the wildtype human KCNH2 potassium channel; U2OS, BacMam KCNH2, thallium flux FluxOr; stronger effect = lower value; activity change, % at 1.84 µM; 0.37% of 340,000 active;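 active means maximum activity change below -70%; inconclusive means maximum activity change between -70% and -50%; inactive means maximum activity change above -50%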
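U2OS cells were transduced with wild-type KCNH2 virus (2.03 x 10^8 / mL) for 4 h at room temperature, then cultured overnight at 37 C. Thallium flux was read with FluxOr dye. Rate constants were normalized to DMSO controls.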
Rango-impB inh – inhibitors of Rango-importin beta complex formation; Q14974; 0.031% of 340,000 active; Potency, µM (top dose mostly 92.2 µM); Rango CFP/YFP FRET sensor + importin beta, 45 min; AID 540263; further: nearly all actives have a fitted effect of over 15% in size
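FRET biosensor Rango (snurportin 1 IBB between N-terminal EYFP and C-terminal Cerulean), 50 nM in PBS/1 mM DTT/0.02% Tween-20/0.1% BSA, preincubated 5 min RT with compound; 0.125 microM importin beta added, 45 min RT, CFP/YFP FRET ratio read.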
Rango dissoc inh – inhibitors of RanGTP-induced Rango-importin beta complex dissociation | O95149+P62826 | Potency, µM (series often up to 46.1 µM) | 0.071% of 340,000 active | Biochemical FRET Rango-importin beta, RanGTP-induced dissociation; further: nearly all actives have a fitted effect of over 45% in size
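Compounds sat 5 min at room temperature with 0.1 uM Rango biosensor plus 0.25 uM importin beta, then FRET pre-read. RanGTP-RCC1 (0.6 uM Ran, 2mM GTP, 0.2 uM RCC1) added for 45 min, and the CFP/YFP post-read measured blocked complex dissociation.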
KCNH2 3.1 inh – blocks the human KCNH2 3.1 channel isoform. U2OS KCNH2 3.1, thallium flux FluxOr; stronger effect = lower value. activity change, % (tested at about 1.8 µM). 0.95% of 340,000 active;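 active means maximum activity change below -70%; inconclusive means maximum activity change from -70% to -50%; inactive means maximum activity change above -50%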;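 further: thallium influx rate constant from kinetic fluorescence after stimulation buffer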
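Steps: virus added to U2OS suspension (4 h, RT, dark); medium with 10% FBS added, cells plated, 37 C overnight; FluxOr/Red40 loading buffer 45 min RT; stimulation buffer, 2 min kinetic read; rate constant normalized.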
Each line names hits and unclear results; the compound was inactive in the other large screens; [ ] = another dose, or the depositor's remark. Unless noted, the call rests on the fitted dose curve.

Cc1ccc(C(=O)N/C(=C\c2cccs2)C(=O)NCCCN2CCOCC2)cc1	KCNH2 WT inh -117.1
O=C(NNS(=O)(=O)c1ccc([N+](=O)[O-])cc1)C(=O)Nc1cccc(C(=O)O)c1	KCNH2 WT inh -111.9
CN(Cc1ccccc1)C(=O)c1nc[nH]c1C(=O)N(C)Cc1ccccc1	none
Cc1ccc(-c2cc(C(=O)NCCc3ccc(S(N)(=O)=O)cc3)c3ccccc3n2)cc1	none
Cc1ccc(C2=N/C(=C\c3ccc(F)cc3)C(=O)N2)cc1	Rango-impB inh inconclusive, Rango dissoc inh inconclusive
NC(=O)C1CCN(CC(O)COc2ccc(-c3ccccc3)cc2)CC1 (centres undefined)	KCNH2 3.1 inh -86
COc1cc(C(=O)Nc2ccc3c(c2)C(=O)c2ccccc2C3=O)cc(OC)c1OC	none
Cc1ccccc1C(=O)c1cccn1CC(=O)N1CCCCCC1	KCNH2 3.1 inh -100
CC(=O)Nc1cccc(C(=O)NNC(=O)c2ccccc2-n2cccc2)c1	Rango dissoc inh inconclusive
O=c1[nH]c(=O)n(Cc2ccco2)c2c1C(C(F)(F)F)(C(F)(F)F)N=C(CCC1CCCCC1)N2	none (no result: KCNH2 3.1 inh)
COCCn1c(=O)[nH]c2cc(C(=O)N3CCN(c4cc(C)ccc4C)CC3)ccc2c1=O	KCNH2 3.1 inh -80
CCN(CC)C1=CC2=CC(=C(C#N)C#N)CCC2CC1 (centres undefined)	Rango-impB inh inconclusive, Rango dissoc inh inconclusive, KCNH2 3.1 inh -97
CCOc1ncccc1C(=O)Nc1ccc(S(=O)(=O)N2CC(C)CC(C)C2)cc1 (centres undefined)	none
Cc1ccc(-c2[nH]n3c(=O)c4c(nc3c2C)CCCC4)cc1	none
Cc1cccc(C)c1NC(=S)N/N=C1\CC2CC=CC12 (centres undefined)	KCNH2 3.1 inh -131
COc1cc(C(=O)Nc2ccc3c(c2)Cc2ccccc2-3)cc(OC)c1OC	KCNH2 3.1 inh -91
Clc1ccc(Cl)c(OCCCCN2CCCCC2)c1	KCNH2 WT inh -137, KCNH2 3.1 inh -158
Cc1n[nH]c(C)c1S(=O)(=O)N1CCc2ccccc2C1	none
COc1ccc(CC2(CO)CCN(C/C=C/c3ccccc3OC)CC2)cc1	KCNH2 WT inh -90, KCNH2 3.1 inh -109
CCN(CC)C(=O)CSc1nc2c(sc(=S)n2CC)c(=O)n1-c1ccccc1	none
CCC1CCCCN1CCCNC(=O)c1ccc(/C=C2/Sc3ccccc3NC2=O)cc1 (centres undefined)	KCNH2 WT inh inconclusive, Rango dissoc inh inconclusive, KCNH2 3.1 inh -96
CC(=O)c1c(O)cc(C)n(-c2ccc(F)cc2)c1=O	none
Cc1cccc(NC(=O)c2sc(NC(=O)c3ccco3)c(C#N)c2C)c1C	Rango dissoc inh inconclusive, KCNH2 3.1 inh -83
Cc1cccc(C(=O)N2CCN(CCNC(=O)C(=O)Nc3ccc(F)cc3)CC2)c1	none
O=C1C=CC(c2ccccc2)(c2ccccc2)CC1	none
COc1ccc(CN(C(=O)CSc2nnc(-c3ccc(F)cc3)o2)c2ccc(F)cc2)cc1	none
COc1ccc(/C=C/C(=O)Nc2ccc(OC)nc2)cc1	none
Cc1ccc(S(=O)(=O)Nc2ccccc2/C=N/c2nc3ccccc3n2C)cc1	Rango-impB inh inconclusive, Rango dissoc inh 8.2µM[inhibitor]
CCOC(=O)C1(CCc2ccccc2)CCN(Cc2cccc3nccnc23)CC1	KCNH2 3.1 inh -99
COc1ccc(N2CCN(CCCn3c(=S)[nH]c4ccccc4c3=O)CC2)cc1	KCNH2 WT inh -118, KCNH2 3.1 inh -80
CC(NC(=O)CCc1nnc(-c2ccc(-c3ccccc3)cc2)o1)c1nccs1 (centres undefined)	Rango dissoc inh inconclusive
CCCCN(C)C1=CC2=CC(=C(C#N)C#N)CCC2CC1 (centres undefined)	KCNH2 WT inh -87, Rango-impB inh inconclusive, Rango dissoc inh inconclusive, KCNH2 3.1 inh -102
CC(=O)N(/N=C1\Sc2ccccc2C1=O)c1ccccc1C	Rango-impB inh inconclusive, Rango dissoc inh 8.2µM (no result: KCNH2 3.1 inh)
O=C(COC(=O)c1ccc(F)cc1Cl)NC(=O)NC1CCCC1	none
CCCC(=O)N(CCN1CCOCC1)c1nc2c(OC)ccc(C)c2s1	none
C[C@@H]1CN([C@H](C)CO)S(=O)(=O)c2ccc(C#Cc3ccccc3F)cc2O[C@H]1CN(C)C(=O)c1ccc2c(c1)OCO2	none (no result: Rango-impB inh, Rango dissoc inh)
Cc1csc(NC(=O)c2cc(C)on2)n1	none
C=CCn1c(SCC(=O)Nc2ccc(S(N)(=O)=O)cc2)nnc1-c1cnccn1	KCNH2 WT inh -143.3
